{"source": "PubChem BioAssay (NCI)", "note": "“And” between values parts separate entries of the source, which are not always exact repeats. Equal values may be shown once. Compounds without any hit were thinned out: in the full panel of roughly 83,000, 20% have a hit.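 Single-dose data. Exposure time 48 hours. Values below 10 considered active.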 The source made the active and inactive calls.", "data": [{"test_system": "MDA-MB-468 breast", "experiment": "NCI-60 one-dose screen, 48 h (100 = growth as untreated, 0 = no growth, -100 = all killed)", "conditions": "10 µM unless noted", "values": [{"smiles": "CN1CCN(c2ccc(/C=N/Nc3nc4ccccc4c(=O)n3-c3ccccc3)cc2)CC1", "growth": "90.8% (inactive)"}, {"smiles": "COc1ccc(/C=C/c2nc(N3CCOCC3)c3nc(Cl)c(Cl)cc3n2)cc1OC", "growth": "101% (inactive)"}, {"smiles": "Cc1ccc(Cn2cc(COc3ccc4c5ccnc(C)c5n(CCCc5ccccc5)c4c3)nn2)cc1", "growth": "99% (inactive)"}, {"smiles": "COc1cc(NC(=O)CCSc2nc3ccccc3c(=O)n2CCc2ccccn2)cc(OC)c1OC", "growth": "91.8% (inactive)"}, {"smiles": "Nc1ccc2cc3ccc(N)cc3nc2c1", "growth": "112% (inactive) and -42% (active)"}, {"smiles": "O=C(Nc1ccc(OCc2nnc(-c3ccccc3)o2)c(F)c1)Nc1ccc(Cl)c(C(F)(F)F)c1", "growth": "1.01% (active)"}, {"smiles": "Cc1cnc(N)nc1OCCNC(=O)c1cccc(-c2ccc(S(=O)(=O)Nc3ccc4c(c3)N(C(=O)C3CC3)CCC4)cc2)c1", "growth": "36.8% (inactive)"}, {"smiles": "COc1cccc(-c2nc3occn3c2-c2ccnc(NCCCNS(=O)(=O)c3ccc(C(F)(F)F)cc3)n2)c1", "growth": "81.6% (inactive)"}, {"smiles": "COc1ccc(-c2c(C)noc2-c2ccc(O)cc2O)cc1", "growth": "77.8% (inactive)"}, {"smiles": "COC(=O)Nc1ccc2ccc3c(NC(=O)OC)ccc4ccc1c2c43", "note": "(tested in a mixture with another compound)", "growth": "40.9% (inactive)"}, {"smiles": "C/C(=N\\Nc1cc(C)c2cc(C)ccc2n1)c1ccccn1", "growth": "-69% (active)"}, {"smiles": "COc1ccc(-c2nsc3c2NC(=O)CC3c2ccc(F)cc2)cc1", "note": "(stereo not given)", "growth": "1.54% (active)"}, {"smiles": "COCCCNCC(=O)Nc1c(C)cccc1C", "growth": "112% (inactive)"}, {"smiles": "OCc1cccc2ccccc12", "growth": "124% (inactive)"}, {"smiles": "CC(C)=C1CCC(C)C/C1=N\\N=C(N)N", "note": "(stereo not given)", "growth": "101% (inactive)"}, {"smiles": "CCC1CCC(C)NC1", "note": "(stereo not given)", "growth": "92.4% (inactive)"}, {"smiles": "O=C(Nc1ccc2[nH]ncc2c1)c1csc(Nc2ccccc2)n1", "growth": "14.4% (inactive)"}, {"smiles": "CCc1ccccc1-n1c(-c2ccc(Cl)cc2)cc(-c2ccc(OC)cc2)c(C#N)c1=O", "growth": "104% (inactive)"}, {"smiles": "COc1cc(OC)cc(C(=O)Nc2cnc(Nc3ccc(N4CCOCC4)nc3)nc2Oc2ccc(C(F)(F)F)cc2)c1", "growth": "81.1% (inactive)"}, {"smiles": "CCCCCCCCCCC/C=C\\C[C@H](O)C/C=C1/C(=O)C=C[C@@H]1C/C=C\\CCCC(=O)OC", "growth": "-46.3% (active)"}, {"smiles": "C=C1C(=O)O[C@H]2[C@H]1CC/C(C=Nc1ccc(C(F)(F)F)cc1N)=C\\CC[C@@]1(C)O[C@@H]21", "growth": "1.92% (active)"}, {"smiles": "O=C(OCc1nc2nc(Cl)nc(N3CCOCC3)c2[nH]1)n1ccnc1", "growth": "-26.9% (active)"}, {"smiles": "O=C(CCN1CCCCC1)c1ccc2ccccc2c1", "growth": "92.1% (inactive)"}, {"smiles": "CN1CCN(Cc2ccc(NC(=O)c3cncc(C#Cc4cnc5ccc(NCCO)nn45)c3)cc2C(F)(F)F)CC1", "growth": "-55.5% (active)"}, {"smiles": "CC(=O)c1c(C)nc2ccccc2c1/C=C/c1cccc(C)c1", "growth": "28.5% (inactive)"}, {"smiles": "Cc1ccc2c(n1)C(=O)C(Cl)=C(Nc1ccccc1C(C)C)C2=O", "growth": "34.9% (inactive)"}, {"smiles": "COc1ccc2[nH]cc(/C=N/Nc3nc4ccccc4s3)c2c1", "growth": "40.6% (inactive)"}, {"smiles": "COc1ccc(-c2cc(C(=O)N3N=C(c4ccc(N)cc4)CC3c3ccc(OC)cc3)c3cc(OC)ccc3n2)cc1", "note": "(stereo not given)", "growth": "37.6% (inactive)"}, {"smiles": "O=C1Nc2ccccc2/C1=N/N=C/c1ccsc1", "growth": "78.3% (inactive)"}, {"smiles": "O=C(Nc1cccc(-c2nc(-c3ccc(NC(=O)c4cccnc4)cc3Cl)no2)c1)Nc1ccc(NC(=O)C2CC2)c(C(F)(F)F)c1", "growth": "-72.6% (active)"}, {"smiles": "CC(C)c1ccc(C(=O)Nc2sc3c(c2C(N)=O)CCC(=O)C3)cc1", "growth": "-47.6% (active)"}, {"smiles": "COc1cccc(-c2nn(-c3ccccc3)cc2-c2ccnc(NCCNS(=O)(=O)c3ccc(C(F)(F)F)cc3)c2)c1", "growth": "9.78% (active)"}, {"smiles": "CCN(CC)CCOc1ccc(/C(=C(\\C)c2ccc(OC)c(F)c2)c2ccc(Cl)cc2)cc1", "growth": "81.6% (inactive)"}, {"smiles": "Nc1nc(Nc2ccccc2SSc2ccccc2Nc2nc(N)nc(-c3ccc(I)cc3)n2)nc(-c2ccc(I)cc2)n1", "growth": "109% (inactive)"}, {"smiles": "O=C(N/N=C\\c1ccccc1S(=O)(=O)O)N/N=C/c1ccccc1S(=O)(=O)O", "growth": "101% (inactive)"}, {"smiles": "C=C1C(=O)O[C@@H]2C[C@@H](C)CCC(=O)[C@](C)(OC(C)=O)C[C@H](OC(=O)/C(C)=C\\C)[C@@H]12", "growth": "32.7% (inactive)"}, {"smiles": "c1ccc(CNCCN(CCNCc2ccccn2)Cc2ccc3ccccc3c2)nc1", "growth": "-10% (active)"}, {"smiles": "CCCCCCNC(=O)Oc1ccc(/C(=C(/C)c2ccc(Cl)cc2)c2ccc(OCCN3CCCC3)cc2)cc1", "growth": "62.6% (inactive)"}, {"smiles": "O=c1[nH]c2ccccc2cc1-c1nnc(Cc2ccccc2)o1", "growth": "53.9% (inactive)"}, {"smiles": "Cc1ccccc1N1C(c2ccccc2)=NNC12C=CC(=O)c1c(O)cccc12", "note": "(stereo not given)", "growth": "88% (inactive)"}]}]}
